For 13 compounds, composite z-score and z-score results are on record in PubChem BioAssay.

Active and inactive are the calls of the source.

In test [1] the test system is XIP peptide (Xip251-270) binding. The experiment in a line: XIP fragment 251-270 binding compounds – biochemical, small-molecule microarray, fluorescence 635/667 nm, 0.1 µg/mL protein, primary screen (AID 1182). The note with it: fluorescent protein binding, 635 nm, higher = more signal, called active from +8 up or from −8 down.
The subject of test [2] is XIP peptide (Xip251-270). The experiment in a line: compounds binding XIP fragment 251-270 – biochemical, small-molecule microarray, fluorescence 635/667 nm, 0.5 µg/mL protein, primary screen (AID 1183). The note with it: fluorescence 635 nm, higher = more signal.
The nature of test [3]: blood-stage malaria parasite viability loss – strain 3D7, DAPI fluorescence, 100 nL, primary screen (AID 1184).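 Also: parasites grown inside human red blood cells in medium with human serum.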 The note with it: P. falciparum 3D7 growth, 3 d, higher = more signal.
For test [4], the target named is Homeobox protein Hox-A13 (Mus musculus) (UniProt Q62424). The experiment in a line: disruptors of Hoxa13 oligonucleotide interaction – biochemical, fluorescence polarization, labeled oligonucleotide, primary screen (AID 1185). The note with it: Hoxa13:DNA binding, 15 min, higher = more signal, called active from +8 up or from −8 down. On the technique in general: Fluorescence polarisation rises when a labelled molecule tumbles more slowly, as on binding a larger partner.
Sequence of Homeobox protein Hox-A13 (Mus musculus) (Q62424 whole entry, looked up): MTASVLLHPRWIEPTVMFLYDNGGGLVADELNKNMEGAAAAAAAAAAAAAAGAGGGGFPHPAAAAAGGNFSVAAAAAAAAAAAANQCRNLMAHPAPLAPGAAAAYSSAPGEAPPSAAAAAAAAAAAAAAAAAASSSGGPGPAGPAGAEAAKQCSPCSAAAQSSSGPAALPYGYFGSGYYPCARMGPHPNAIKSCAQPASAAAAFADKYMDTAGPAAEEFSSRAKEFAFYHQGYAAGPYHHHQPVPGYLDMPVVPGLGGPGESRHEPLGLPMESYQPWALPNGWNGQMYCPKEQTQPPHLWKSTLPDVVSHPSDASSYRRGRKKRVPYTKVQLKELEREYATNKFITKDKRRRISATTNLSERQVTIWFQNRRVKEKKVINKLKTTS

Consider `O=C1C[C@@H](O)[C@@H](O)[C@@H]2[C@@H]3C(=O)N(c4cccc(Oc5ccccc5)c4)C(=O)[C@@H]3CC[C@H]12`, for which the composite z-score in test [1] was 0.0532 (inactive); in test [2], 0.111. Besides, the z-score in test [3] is 1.33; in test [4] it was -0.14 (inactive).

`CCOC(=O)NN=C1C[C@@H](O)[C@@H](O)[C@@H]2[C@@H]3C(=O)N(c4cccc(Oc5ccccc5)c4)C(=O)[C@@H]3CC[C@@H]12`: the composite z-score is 0.187 (inactive) in test [1] and 0.651 in test [2]. For the same compound, the z-score in test [3] was -0.512; in test [4], -4.18 (inactive).

For `CCC(=O)[C@@]1(O)C(=O)N2C(=C3C(=O)OCC[C@@H]31)N(Cc1ccccc1)C(C)=C(C(=O)OC)[C@H]2c1ccccc1`, the values for the composite z-score in test [1] and in test [2] were -0.0955 (inactive) and 0.177, respectively. The figures for the z-score in test [3] and in test [4] were 0.663 and -0.219 (inactive), respectively.

Turning to `COC(=O)NCC=Cc1nc(CCCO)co1`, the composite z-score in test [1] was -0.755 (inactive); in test [2], 0.432. Moreover, the figures for the z-score in test [3] and in test [4] were 0.316 and -2.8 (inactive), respectively.

For `CC(C)(C)N1C(=O)[C@H]2[C@H]3[C@H](O)C=CC(=O)[C@@H]3CC[C@H]2C1=O`, the composite z-score is 0.127 (inactive) in test [1] and 0.16 in test [2]. Moreover, the z-score in test [3] was -0.0484; in test [4], 0.14 (inactive).

For `CCOC(=O)NN=C1C[C@@H](O)[C@@H](O)[C@@H]2[C@@H]3C(=O)N(Cc4ccccc4)C(=O)[C@@H]3CC[C@H]12`, the values for the composite z-score in test [1] and in test [2] were -0.405 (inactive) and 0.0213, respectively. Further, the z-score in test [3] is -0.179; in test [4], -1.48 (inactive).

Turning to `CCOC(=O)[C@H](CC(C)C)NC(=O)CCC1CC(OC(=O)NCc2ccc3c(c2)OCO3)CC2(CCCC(COC(=O)NCc3cccc(C(F)(F)F)c3)O2)O1` (some centres not stated), the figures for the composite z-score in test [1] and in test [2] were 0.319 (inactive) and 0.348, respectively. For the same compound, the z-score in test [3] was -2.06; in test [4], -1.71 (inactive).

Consider `CC(=O)OC[C@H]1O[C@H](C#Cc2ccccc2)C=C[C@@H]1OC(C)=O`, for which the composite z-score in test [1] was -0.794 (inactive); in test [2] it was 0.823. The z-score in test [3] is 0.0037; in test [4], -3 (inactive).

Regarding `CC(C)CON=C1C[C@@H](O)[C@@H](O)[C@@H]2[C@@H]3C(=O)N(C(C)(C)C)C(=O)[C@@H]3CC[C@H]12`, the composite z-score in test [1] was 1.9 (inactive); in test [2], 0.494. Also, the z-score in test [3] is 1.75; in test [4], -0.219 (inactive).

`CCCCC#C[C@@H]1C=C[C@H](OC(C)=O)[C@@H](COC(C)=O)O1`: the composite z-score in test [1] is 1.45 (inactive); in test [2], 0.641. The figures for the z-score in test [3] and in test [4] were 0.247 and -4.35 (inactive), respectively.

For the compound `COc1ccc(C#C[C@@H]2C=C[C@H](OC(C)=O)[C@@H](COC(C)=O)O2)cc1`, the composite z-score in test [1] is 3.11 (inactive); in test [2], 0.443. The z-score is 0.714 in test [3] and -2.53 (inactive) in test [4].

For `CO[C@@H]1COC(=O)[C@@H](C)COC(=O)[C@@H](C)NC(=O)CC=C[C@@H]1C`, the composite z-score in test [1] was 0.0875 (inactive); in test [2], 0.304. Also, the z-score was -1.52 in test [3] and -0.701 (inactive) in test [4].

Take `COC(=O)[C@@H]1CC[C@H](C)[C@@H](c2ccc(C)cc2)N1C(=O)c1ccc(C=NO[C@@H]2O[C@H](COC(C)=O)[C@@H](OC(C)=O)[C@H](OC(C)=O)[C@H]2OC(C)=O)cc1`: the composite z-score in test [1] is -0.279 (inactive); in test [2] it was 0.649. Further, the z-score in test [3] is -1.4; in test [4], 0.102 (inactive).
